Measured values from ChEMBL document CHEMBL3988442, “University of Dundee, Small-Polar-MMV Screening Library” (2021).
For some assays here: Potency and affinity values are given separately.

Key:
Set-up in all cases: scale not given: direction of the effect not stated beside the values
[1] = molecular target: Protein translocase subunit SecA (Escherichia coli (strain K12)) (UniProt P10408); experiment: Assay to Identify E. coli SecA ATPase Inhibitors; type: functional; settings: 30 µM
[2] = molecular target: T1, Ubiquitin-activating enzyme e1, putative (Leishmania donovani (strain BPK282A1)) (UniProt E9BSI1); experiment: Leishmania donovani Ubiquitin Activating Enzyme (LdE1); type: functional; settings: 30 µM
T1 sequence (whole entry): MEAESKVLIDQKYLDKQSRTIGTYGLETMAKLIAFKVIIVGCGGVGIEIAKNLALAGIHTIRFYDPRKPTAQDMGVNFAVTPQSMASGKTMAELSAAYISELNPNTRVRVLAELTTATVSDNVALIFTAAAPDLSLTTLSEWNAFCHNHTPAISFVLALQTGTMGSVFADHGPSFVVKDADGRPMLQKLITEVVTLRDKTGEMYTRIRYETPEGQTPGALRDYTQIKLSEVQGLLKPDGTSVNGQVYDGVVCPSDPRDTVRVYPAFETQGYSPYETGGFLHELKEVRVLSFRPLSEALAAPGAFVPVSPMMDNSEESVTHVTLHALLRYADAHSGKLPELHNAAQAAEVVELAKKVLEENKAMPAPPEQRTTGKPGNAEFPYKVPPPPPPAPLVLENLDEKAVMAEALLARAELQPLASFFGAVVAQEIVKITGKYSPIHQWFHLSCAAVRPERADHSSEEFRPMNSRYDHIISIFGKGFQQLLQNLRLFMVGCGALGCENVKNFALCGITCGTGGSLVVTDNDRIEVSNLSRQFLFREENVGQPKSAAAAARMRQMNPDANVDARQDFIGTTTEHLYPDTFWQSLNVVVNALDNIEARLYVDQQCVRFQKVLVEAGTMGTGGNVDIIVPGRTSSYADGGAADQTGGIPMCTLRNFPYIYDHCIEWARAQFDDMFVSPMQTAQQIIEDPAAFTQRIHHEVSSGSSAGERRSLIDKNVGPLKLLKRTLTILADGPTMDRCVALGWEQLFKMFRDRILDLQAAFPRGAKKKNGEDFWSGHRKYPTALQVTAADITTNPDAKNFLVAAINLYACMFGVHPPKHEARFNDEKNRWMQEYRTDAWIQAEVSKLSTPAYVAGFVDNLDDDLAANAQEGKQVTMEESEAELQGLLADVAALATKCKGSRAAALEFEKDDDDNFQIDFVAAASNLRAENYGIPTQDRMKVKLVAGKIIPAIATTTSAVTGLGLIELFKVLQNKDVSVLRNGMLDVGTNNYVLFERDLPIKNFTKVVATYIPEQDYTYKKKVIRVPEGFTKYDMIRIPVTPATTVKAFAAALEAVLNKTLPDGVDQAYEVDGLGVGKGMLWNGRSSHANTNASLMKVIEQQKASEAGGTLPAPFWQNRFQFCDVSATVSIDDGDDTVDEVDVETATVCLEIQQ

[3] = molecular target: AMP-activated protein kinase, AMPK (Homo sapiens) (UniProt P54646+O43741+P54619+Q9UGJ0+Q9Y478+Q13131+Q9UGI9); experiment: AMP-dependent Kinase enzyme assay. An in vitro enzyme assay that detects ADP turnover that is directly proportional to AMPK activity. This uses naive AMPK that is activated during the assay with MK-8722; type: functional; settings: 30 µM
[4] = molecular target: Sialic acid-binding Ig-like lectin 9 (Homo sapiens) (UniProt Q9Y336); experiment: Hs-Siglec9 ALPHAscreen SOP 20170721; settings: 10 µM
[5] = tested on: Trypanosoma cruzi; experiment: Trypanosoma cruzi phosphomannomutase and mannose-1-phosphate guanylyltransferase assay; type: functional; settings: 10 µM
[6] = molecular target: T2, Arginase-2, mitochondrial (Homo sapiens) (UniProt P78540); experiment: in vitro enzyme assay to detect the production of urea directly proportional to the activity of Arginase II; type: functional; settings: 33.3 µM; also: in the data most compounds retested in dose-response had high values
T2 sequence (whole entry): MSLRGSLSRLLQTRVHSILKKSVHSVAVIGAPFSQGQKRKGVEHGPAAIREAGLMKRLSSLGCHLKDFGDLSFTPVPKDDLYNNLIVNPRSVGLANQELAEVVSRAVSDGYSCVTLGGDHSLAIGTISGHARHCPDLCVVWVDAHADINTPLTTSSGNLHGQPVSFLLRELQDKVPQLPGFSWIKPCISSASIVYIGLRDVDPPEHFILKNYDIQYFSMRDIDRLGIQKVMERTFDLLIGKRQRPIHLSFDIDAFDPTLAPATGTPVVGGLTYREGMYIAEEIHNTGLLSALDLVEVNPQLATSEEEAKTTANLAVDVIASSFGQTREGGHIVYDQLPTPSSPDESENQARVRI

[7] = molecular target: T3, Proteasome subunit beta (Trypanosoma cruzi) (UniProt O96673); experiment: Trypanosoma cruzi proteasome chymotrypsin-like activity (TcProtChymo) assay.; also: in the data most compounds retested in dose-response had high values; type: functional; settings: 9.37 µM
T3 sequence (whole entry): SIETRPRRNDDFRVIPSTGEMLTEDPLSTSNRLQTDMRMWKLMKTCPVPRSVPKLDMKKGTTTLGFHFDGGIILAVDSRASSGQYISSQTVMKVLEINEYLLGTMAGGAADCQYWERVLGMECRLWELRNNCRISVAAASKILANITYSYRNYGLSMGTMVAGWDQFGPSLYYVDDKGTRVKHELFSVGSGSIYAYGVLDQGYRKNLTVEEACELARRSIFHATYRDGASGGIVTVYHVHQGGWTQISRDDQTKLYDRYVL

[8] = organism: Homo sapiens; experiment: To identify inhibition of the IFN signalling (Jak-Stat) pathway via expression of an eGFP reporter gene under the control of an IFN-stimulated response element (ISRE) containing MxA promoter.; type: functional; settings: 30 µM
[9] = molecular target: T4, Tyrosyl-tRNA synthetase, putative (Trypanosoma cruzi (strain CL Brener)) (UniProt Q4DSP6); experiment: Trypanosoma cruzi tyrosyl tRNA synthetase (TcYRS) _High Tyrosine SOP; type: functional; settings: 30 µM; also: in the data most compounds retested in dose-response had high values
T4 sequence (whole entry): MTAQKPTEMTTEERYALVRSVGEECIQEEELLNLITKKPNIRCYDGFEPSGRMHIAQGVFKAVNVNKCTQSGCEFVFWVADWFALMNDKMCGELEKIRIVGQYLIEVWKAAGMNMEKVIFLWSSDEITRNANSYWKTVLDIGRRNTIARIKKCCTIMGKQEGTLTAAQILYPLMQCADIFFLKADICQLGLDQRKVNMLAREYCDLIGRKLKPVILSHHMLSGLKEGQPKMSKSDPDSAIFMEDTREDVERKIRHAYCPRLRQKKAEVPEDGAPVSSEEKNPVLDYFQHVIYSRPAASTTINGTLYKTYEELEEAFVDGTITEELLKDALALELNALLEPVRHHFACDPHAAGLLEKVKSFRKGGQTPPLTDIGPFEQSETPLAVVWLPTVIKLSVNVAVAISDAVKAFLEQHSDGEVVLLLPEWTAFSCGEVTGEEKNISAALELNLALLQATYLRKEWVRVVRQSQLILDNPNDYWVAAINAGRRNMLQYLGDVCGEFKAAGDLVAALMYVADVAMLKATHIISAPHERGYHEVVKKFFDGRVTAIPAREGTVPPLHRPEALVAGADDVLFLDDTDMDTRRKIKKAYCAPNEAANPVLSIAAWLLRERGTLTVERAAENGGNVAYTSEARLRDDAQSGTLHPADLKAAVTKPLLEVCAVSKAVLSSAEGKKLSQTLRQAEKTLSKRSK

[10] = molecular target: T4, Tyrosyl-tRNA synthetase, putative (Trypanosoma cruzi (strain CL Brener)); experiment: Trypanosoma cruzi tyrosyl tRNA synthetase (TcYRS) SOP; type: functional; settings: 30 µM
[11] = molecular target: Chromo domain-containing protein 1 (Saccharomyces cerevisiae (strain ATCC 204508 / S288c) (Baker's yeast)) (UniProt P32657); experiment: ScCHD-1 Enzyme Inhibition Assay; type: functional; settings: 30 µM; also: in the data most compounds retested in dose-response had high values
Chromo domain-containing protein 1 (Saccharomyces cerevisiae (strain ATCC 204508 / S288c) (Baker's yeast)), sequence (P32657 whole entry, the tested form may be a part): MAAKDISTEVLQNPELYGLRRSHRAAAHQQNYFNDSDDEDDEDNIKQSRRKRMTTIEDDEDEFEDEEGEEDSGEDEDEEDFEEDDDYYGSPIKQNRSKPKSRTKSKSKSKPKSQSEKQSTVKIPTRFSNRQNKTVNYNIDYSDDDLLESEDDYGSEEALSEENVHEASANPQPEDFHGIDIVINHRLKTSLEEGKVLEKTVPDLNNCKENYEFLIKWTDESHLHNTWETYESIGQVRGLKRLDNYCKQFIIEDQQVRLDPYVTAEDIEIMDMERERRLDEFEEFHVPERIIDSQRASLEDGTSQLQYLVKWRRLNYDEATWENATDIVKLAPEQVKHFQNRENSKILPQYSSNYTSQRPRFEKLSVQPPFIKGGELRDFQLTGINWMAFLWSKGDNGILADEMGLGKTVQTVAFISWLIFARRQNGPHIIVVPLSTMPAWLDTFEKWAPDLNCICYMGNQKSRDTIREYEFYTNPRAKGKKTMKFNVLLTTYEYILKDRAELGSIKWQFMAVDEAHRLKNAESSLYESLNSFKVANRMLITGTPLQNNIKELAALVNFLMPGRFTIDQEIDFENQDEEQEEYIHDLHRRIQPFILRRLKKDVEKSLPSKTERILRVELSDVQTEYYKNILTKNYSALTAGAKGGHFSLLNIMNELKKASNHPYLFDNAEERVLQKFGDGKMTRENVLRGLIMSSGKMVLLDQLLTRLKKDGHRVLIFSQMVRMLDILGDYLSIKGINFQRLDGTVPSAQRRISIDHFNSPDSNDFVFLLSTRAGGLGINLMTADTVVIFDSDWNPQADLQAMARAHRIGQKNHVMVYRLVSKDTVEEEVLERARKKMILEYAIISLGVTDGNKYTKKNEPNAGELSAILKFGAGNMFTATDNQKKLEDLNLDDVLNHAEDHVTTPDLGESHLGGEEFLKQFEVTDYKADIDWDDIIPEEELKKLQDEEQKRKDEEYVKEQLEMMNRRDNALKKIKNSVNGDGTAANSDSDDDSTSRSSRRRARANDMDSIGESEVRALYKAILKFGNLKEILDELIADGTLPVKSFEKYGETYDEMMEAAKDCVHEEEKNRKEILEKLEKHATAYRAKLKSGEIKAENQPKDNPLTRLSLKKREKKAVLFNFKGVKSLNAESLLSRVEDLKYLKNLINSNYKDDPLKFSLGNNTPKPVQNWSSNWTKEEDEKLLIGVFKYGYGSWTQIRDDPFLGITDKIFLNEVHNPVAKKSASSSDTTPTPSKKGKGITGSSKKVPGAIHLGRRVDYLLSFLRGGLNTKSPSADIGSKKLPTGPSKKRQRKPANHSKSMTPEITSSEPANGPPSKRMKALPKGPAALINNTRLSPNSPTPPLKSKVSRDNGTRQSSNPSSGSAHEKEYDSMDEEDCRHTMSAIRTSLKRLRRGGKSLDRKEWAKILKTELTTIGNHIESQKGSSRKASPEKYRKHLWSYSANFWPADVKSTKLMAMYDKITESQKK

Protein translocase subunit SecA (Escherichia coli (strain K12)), sequence (P10408 whole entry): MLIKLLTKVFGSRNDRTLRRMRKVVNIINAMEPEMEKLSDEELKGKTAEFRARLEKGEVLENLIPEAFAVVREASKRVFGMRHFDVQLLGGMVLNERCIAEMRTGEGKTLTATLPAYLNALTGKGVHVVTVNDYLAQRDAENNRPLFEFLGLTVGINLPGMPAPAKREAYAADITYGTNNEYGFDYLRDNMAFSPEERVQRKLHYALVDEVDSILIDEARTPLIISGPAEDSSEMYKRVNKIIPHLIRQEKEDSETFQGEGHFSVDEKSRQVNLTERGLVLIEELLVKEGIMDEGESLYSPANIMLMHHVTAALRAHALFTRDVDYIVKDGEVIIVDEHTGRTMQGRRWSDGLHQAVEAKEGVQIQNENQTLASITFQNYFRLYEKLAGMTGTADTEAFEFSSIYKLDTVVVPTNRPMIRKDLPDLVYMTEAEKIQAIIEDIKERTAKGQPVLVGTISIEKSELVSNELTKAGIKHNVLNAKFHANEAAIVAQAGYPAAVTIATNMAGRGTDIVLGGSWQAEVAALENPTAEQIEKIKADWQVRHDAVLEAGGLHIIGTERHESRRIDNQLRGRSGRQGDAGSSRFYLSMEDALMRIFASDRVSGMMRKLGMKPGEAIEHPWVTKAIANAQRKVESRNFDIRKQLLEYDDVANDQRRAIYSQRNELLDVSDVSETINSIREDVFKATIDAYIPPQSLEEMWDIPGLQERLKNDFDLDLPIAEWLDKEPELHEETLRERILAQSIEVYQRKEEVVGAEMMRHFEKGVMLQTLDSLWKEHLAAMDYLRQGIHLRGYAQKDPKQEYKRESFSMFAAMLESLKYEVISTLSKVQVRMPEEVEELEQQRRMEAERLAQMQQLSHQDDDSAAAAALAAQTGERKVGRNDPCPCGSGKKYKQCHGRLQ
Sialic acid-binding Ig-like lectin 9 (Homo sapiens), sequence (Q9Y336 whole entry): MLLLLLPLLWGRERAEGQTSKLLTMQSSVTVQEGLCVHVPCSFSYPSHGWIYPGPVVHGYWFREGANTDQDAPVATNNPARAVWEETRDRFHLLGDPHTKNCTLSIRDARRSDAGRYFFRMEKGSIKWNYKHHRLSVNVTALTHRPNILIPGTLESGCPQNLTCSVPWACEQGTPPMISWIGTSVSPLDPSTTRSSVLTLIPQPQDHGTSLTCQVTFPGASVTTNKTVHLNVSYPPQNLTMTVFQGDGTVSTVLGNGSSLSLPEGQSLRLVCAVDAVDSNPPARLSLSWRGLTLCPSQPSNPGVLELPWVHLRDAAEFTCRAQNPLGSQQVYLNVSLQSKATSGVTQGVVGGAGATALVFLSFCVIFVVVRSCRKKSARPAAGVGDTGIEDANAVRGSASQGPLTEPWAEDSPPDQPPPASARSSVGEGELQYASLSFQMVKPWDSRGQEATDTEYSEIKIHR

Structure (SMILES) | Percent Effect [1] [%] | Percent Effect [2] [%] | Percent Effect [3] [%] | Percent Effect [4] [%] | Percent Effect [5] [%] | Percent Effect [6] [%] | Percent Effect [7] [%] | Percent Effect [8] [%] | Percent Effect [9] [%] | Percent Effect [10] [%] | Percent Effect [11] [%]
Cc1cnn(CC2CCCN2C(=O)c2nccc3ccccc23)c1 (stereo unspecified) | -3.25 | 13 | 4.54 | 3.78 | -0.49 | -1.05 | 6.39 | 10.7 | 0 | 11.8 | -15.9
Cc1ccc(NC(=O)c2n[nH]c(-n3cnnc3)n2)cc1C | -5.16 | 9.33 | -5.75 | -2.63 | 4.32 | 21.6 | -10.7 | -2.17 | 8.47 | 10.3 | -18.6
Cc1cccc2[nH]c(C3CCN(C(=O)c4ccnn4C)CC3)nc12 | -4.98 | 7.79 | 3.06 | 3.85 | -4.62 | -23.4 | 15.1 | 2.04 | 9.68 | 13.6 | -3.54
CN(C)C(=O)CNC(=O)c1ccc(Cl)cc1F | -6.12 | 21.1 | -0.479 | -6.12 | 3.99 | -65.1 | 13.7 | 15.7 | 6.38 | -28.6 | -15.3
CCOc1ncccc1C(=O)NCCN(CC)C1CC1 | -6.27 | 3.8 | 1.07 | -1.89 | -0.103 | 5.38 | 8.75 | 5.7 | 1.04 | 0 | -23.1
CC(=O)c1cn(CC(=O)NC(C(=O)O)C(C)C)c2ccccc12 (stereo unspecified) | -5.18 | -2.67 | 1.25 | -4.07 | -3.99 | -1.04 | 8.72 | -13.9 | 1.64 | 1.24 | 3.17
CCN(Cc1ccc2c(c1)OCO2)C(=O)NC(C)Cn1cccn1 (stereo unspecified) | -2.99 | 20.8 | 2.96 | -4.68 | -5.43 | 1.42 | 8.78 | 5.38 | 4.85 | 14.6 | -8.47
Cc1cc(C)nc(N2CCN(C(=O)c3cc(Cl)c[nH]3)CC2)n1 | -3.35 | 8.22 | -2.54 | 4.32 | 0.595 | -3.99 | 17.2 | -6.92 | 10.4 | 16.1 | -1.43
O=C(Cc1cccc(F)c1)NCCNCc1ccc2c(c1)CCO2 | -4.03 | 13 | -6 | 17.2 | 3.93 | -1.42 | -1.52 | -5.5 | 8.74 | 19.5 | -5.42
CCOCC(=O)N1C[C@@H](NC(C)=O)[C@H](c2ccc(OC)cc2)C1 | -0.132 | 5.33 | -8.83 | 9.11 | 2.63 | 18.8 | 15.2 | 14.1 | 7.1 | 18.5 | -1.7
COCCN1C(=O)[C@]2(CC[C@@H]3CN(C(=O)NC4CCCC4)C[C@@H]32)N=C1C | -2.35 | 8 | -3.34 | 5.66 | 4.83 | -52.5 | 6.84 | -7.18 | -7.29 | 10 | -9.58
COc1ccc(CN2CCC3(CC2)CCN(c2ncccn2)CC3)cc1 | -2.42 | 2.7 | 0.552 | 4.9 | 5.57 | 8.6 | 1.29 | -26.6 | 0 | 5.13 | 6.6
CCc1ncc2c(n1)CN(Cc1nc(C)c(C)o1)CC2 | -3.48 | 2.74 | -53 | -5.63 | -1.76 | 6.82 | 9.94 | 10.1 | 5.38 | 10 | -5.18
COc1ccc(C2=CCN(C(=O)CN(C)CC(C)C#N)CC2)cc1 (stereo unspecified) | -8.6 | -12.7 | -4.45 | 7.49 | 10.5 | -6.84 | 0.901 | 10.5 | 7.39 | 13.9 | -8.15
COc1cc(CN2CCN(c3cccc(OC)c3)C(=O)C2)cc(OC)c1 | -1.99 | 1.39 | -1.82 | -5.46 | -5.34 | -4.42 | 10.9 | -15.2 | 2.1 | 2.56 | -2.05
CCCNC(=O)NC(=O)CN(CC(C)O)c1ccccc1 (stereo unspecified) | -3.79 | 10.4 | 2.88 | -6.45 | 6.95 | -0.632 | 6.22 | -9.46 | 5.71 | 9.41 | 2.09
